From PubChem BioAssay AID651661 (Broad Institute, 2012)
Out of some 350,000 compounds screened, about 2,300 (0.66%) were called active.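 How the source made its calls: active means mean inhibition of at least 50% after viability correction, with every replicate also passing that limit; inconclusive means mean reaches 50% but only one of two replicates passes; inactive means the rest.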 The entries come from a sample that favours actives as a whole.

Assay: blockers of EWS/Fli transcriptional output – A673 cells, NR0B1 luciferase, luminescence, MLPCN library, primary screen (AID 651661);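 further: firefly luciferase signal divided by Alamar Blue viability fluorescence both relative to DMSO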
Details: A673 NR0B1-luciferase reporter, viability-normalised; at 12.6 µM; active compounds read high
In the case of `O=C(NCc1ccncn1)[C@@H]1[C@@H](CO)[C@@H]2Cn3c(ccc(-c4ccc(F)cc4)c3=O)[C@@H]2N1CC1CC1`, the inhibition is reported as 5.67% (inactive). For `Brc1ccc2ncnc(NCc3cccnc3)c2c1`, the inhibition was -8.78% (inactive). In the case of `C[C@@H]1CN([C@@H](C)CO)C(=O)Cc2cc(NC(=O)C3CCCCC3)ccc2O[C@@H]1CN(C)Cc1ccc(C(=O)Nc2ccccc2N)cc1`, the inhibition is reported as 12.7% (inactive). With `CCS(=O)(=O)N1CC2(C1)CN(S(=O)(=O)c1ccccc1)[C@H](CO)c1c2c2ccc(OC)cc2n1C` the inhibition was -5.22% (inactive). With `C[C@H]1CCCCO[C@@H](CN(C)Cc2ccc(C(F)(F)F)cc2)[C@@H](C)CN([C@@H](C)CO)C(=O)c2cc(NC(=O)Nc3ccccc3)ccc2O1` the inhibition was 19.3% (inactive). For `O=C(C[C@H]1C[C@@H]2c3cc(NC(=O)c4cccnc4)ccc3O[C@@H]2[C@@H](CO)O1)NCc1ccccc1F`, the inhibition was 6.33% (inactive). With `CN(CC(=O)NCc1ccc2c(c1)OCO2)CC(=O)Nc1ccc(F)c(F)c1F` the inhibition was 3.77% (inactive). For `Cc1ccc(-c2cc(=O)c3ccc(F)cc3[nH]2)cc1`, the inhibition was -5.43% (inactive). In the case of `CO[C@@H]1CN(C)C(=O)c2cc(NC(=O)c3ccc(F)cc3)ccc2OC[C@H](C)N(C(=O)CN(C)C)C[C@H]1C`, the inhibition is reported as 1.32% (inactive). For `COC(=O)C1=C(C)N(Cc2ccc(C(F)(F)F)cc2)C(=NCc2ccc(C(F)(F)F)cc2)NC1c1cccc(Cl)c1` (stereo not drawn), the inhibition was 55.4% (active). For `C[C@@H]1CN([C@@H](C)CO)C(=O)c2cc(-c3ccncc3)cnc2O[C@@H]1CN(C)C(=O)C1CCCCC1`, the inhibition was -4.18% (inactive). With `COc1cccc(C#Cc2ccc([C@H]3[C@@H](CO)N(C(=O)c4ccccn4)[C@H]3C#N)cc2)c1` the inhibition was 30.6% (inactive). In the case of `CO[C@H]1CN(C)C(=O)c2ccc(NS(=O)(=O)c3ccccc3)cc2OC[C@H](C)N(Cc2nccs2)C[C@@H]1C`, the inhibition is reported as 3.5% (inactive). In the case of `C[C@H]1CN([C@@H](C)CO)C(=O)c2ccccc2-c2ccccc2CO[C@H]1CN(C)Cc1ccc(-c2ccccc2)cc1`, the inhibition is reported as 8.23% (inactive). For `Cc1ccc(S(=O)(=O)N(C)C[C@@H]2Oc3c(NC(=O)c4ccncc4)cccc3C(=O)N([C@@H](C)CO)C[C@@H]2C)cc1`, the inhibition was -2.33% (inactive). With `C[C@H](CO)N1C[C@H](C)[C@@H](CN(C)Cc2ccc(Cl)c(Cl)c2)Oc2ccc(NC(=O)Nc3ccc(C(F)(F)F)cc3)cc2CC1=O` the inhibition was 72.5% (active). With `COc1cccc(NC(=O)C[C@@H]2CC[C@H]3[C@@H](COc4ccc(NC(=O)C5CCC5)cc4C(=O)N3C)O2)c1` the inhibition was -3.34% (inactive). With `CC(C)C(=O)Nc1ccc2c(c1)C(=O)N(C)[C@H]1CC[C@H](CC(=O)NCc3ccc(F)cc3)O[C@H]1CO2` the inhibition was -4.82% (inactive). In the case of `CCOc1ccccc1N1CCN(C(=O)COc2ccc3c(C)cc(=O)oc3c2)CC1`, the inhibition is reported as 6.43% (inactive).
